Drawing on PubChem BioAssay AID588674 (Broad Institute, 2011), this text covers inhibition for 87 compounds.

In all, about 360,000 compounds went through this assay and about 1,800 (0.5%) were called active. The sample as a whole holds a higher share of actives than the screen did. A number with no mark means an inactive call.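 How the source made its calls: active means mean inhibition of at least 75% with every replicate also reaching 75%; inconclusive means mean inhibition at least 75% but some replicate below; inactive means mean inhibition below 75%.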

The assay in a line: Shn3 3'UTR reporter decrease in osteoblasts – cell-based, Clone20 osteoblasts, firefly luciferase, set 2, Schnurri-3 inhibitor project, primary screen (AID 588674).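 Further: 0% = median of neutral control wells and 100% = pilot-screen positive control compound.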 Particulars: Clone20 osteoblast Shn3 3'UTR firefly luciferase, 24 h; at 12.5 µM; stronger effect = higher value.
A word on the inhibition: it is the change of the read-out against control, counted positive when it falls. Turning to `CCOc1ccc(NC(=S)N2CCCCCC2)cc1`, the inhibition is -24.3%. Regarding `CCc1ccc(NC2Nc3cc(C)nn3S2)cc1` (configuration not stated), the inhibition is -59%. In the case of `Cc1ccc(NC(=S)N2CCCC(c3ccccc3)=N2)cc1` it was 20.9%. As to `Cn1c(=O)c2c(SCC(=O)NCC3CCCO3)nc(CC(C)(C)C)nc2n(C)c1=O` (configuration not stated), the inhibition is -3.55%. For `Oc1c(CN2CCCC2)cc(COCc2ccccc2)c2cccnc12` the value was 86% (active). As for `COC(=O)c1sc(C(F)(F)F)c(-c2ccccc2)c1S(=O)(=O)N(C)C`, the inhibition is 10.9%. In the case of `COc1ccc(OC)c(NC(=O)c2cc(-c3cc(F)ccc3OCC3CCCO3)n[nH]2)c1` (configuration not stated) it was 86.3% (active). For `Cc1ccc(-c2nc3ccc(Cl)cn3c2Cc2ccccc2)cc1` the value was -75.7%; for `CCCOc1ccc(F)cc1-c1cc(C(=O)Nc2ccc(F)cc2)[nH]n1`, 20%. Take `O=C(CSc1cccc2cccnc12)N/N=C/c1cccnc1`: the inhibition was 20.8%. For `Cc1ccc(Cc2c(-c3ccco3)nc3ccc(Cl)cn23)cc1` the value was 2.12%; for `O=C(Nc1ccccc1Cl)/C(Cl)=C(\Cl)S(=O)c1ccccc1` (configuration not stated), 97.6% (active); for `CCS(=O)(=O)Nc1ccc(C(=O)NCCSc2ccccc2)cc1`, -6.43%. `Cc1ccc2c(c1)N(C(=O)CCC(=O)N1CCc3ccccc3C1)CCO2`: the inhibition is 11.3%. In the case of `Cc1cccc(NC(=O)c2nc(S(=O)(=O)Cc3ccccc3)ncc2Cl)c1` it was 96.9% (active).

Take `O=C(c1ccc(CS(=O)Cc2ccccc2Cl)o1)N1CCN(c2ccccc2)CC1` (configuration not stated): the inhibition was -5.18%. For `Fc1ccc2[nH]c3c(N4CCSCC4)ncnc3c2c1` the value was 89.7% (active); for `O=c1[nH]c2cccnc2n(CCNc2ncc(C(F)(F)F)cc2Cl)c1=O`, 2.77%. For `C[C@H]1CN([C@@H](C)CO)C(=O)CCCn2cc(nn2)CO[C@@H]1CN(C)S(=O)(=O)c1cccs1` the value was -17.2%. In the case of `COc1ccc(/C=C/C(=O)c2c(O)cc(OC)cc2OC)cc1` it was -43.5%. Regarding `N#C/C(C(=S)Nc1ccccc1)=C1/NN=C(N2CCOCC2)N1c1ccccc1`, the inhibition was 2.09%. For `Nc1nonc1-n1nnc(C(=O)N/N=C\c2ccncc2)c1CN1CCCCC1` the value was 10.4%; for `Cc1ccccc1NC(=O)Cn1cc(C(=O)C2CC2)c2ccccc21`, 8.79%. In the case of `O=C(CSc1c2c(nc3ccc(Cl)cc13)CCCC2)NCc1ccco1` it was 89.8% (active); in that of `COc1cc(NC(=S)NCc2ccc(S(N)(=O)=O)cc2)cc(OC)c1`, 2.83%. In the case of `CC(=O)Nc1ccc(C=CC(=O)c2ccc([N+](=O)[O-])cc2)cc1` it was 9.91%; in that of `O=C1/C(=C\c2ccc([N+](=O)[O-])cc2)CS(=O)(=O)C/C1=C/c1ccc([N+](=O)[O-])cc1`, 96.5% (active); in that of `Cc1ccc(C)c(Cn2nnc3c(=O)[nH]c(C(=O)Nc4ccc(F)cc4)nc32)c1`, 6.9%.

For `Cc1cc2nc(-c3ccco3)c(Cc3cccc(F)c3)n2c(C)c1Br`, the inhibition was 54.3%. For `COc1ccc(OC)c(Nc2nc(-c3ccc(O)c(O)c3)cs2)c1` the value was 97.4% (active); for `CC(=O)Nc1cccc(C(=O)OCC(=O)NCc2cc(C)c(O)c(C)c2)c1`, -47.1%; for `CC(C)(CNC(=O)c1ccc(Cl)c(S(=O)(=O)N2CCc3ccccc3C2)c1)N1CCOCC1`, 82.5% (active). For `COc1cc(OC)cc(C(=O)NC2CCN(C(=O)N3c4ccccc4Sc4ccccc43)CC2)c1` the value was 38.1%; for `CCOC(=O)c1cnc2nc(SCc3ccccc3Cl)[nH]n2c1=O`, -11.4%; for `CCOc1cc(/C=N/Nc2cc(C)nc3ccc(C)cc23)ccc1O`, -7.54%. For `COc1ccccc1NC(=O)CSc1nnc(Cc2cccn2C)n1-c1ccc(F)cc1` the value was 17%; for `C=CCn1c(=O)c2ccccc2n2c(SCC(=O)N3CCCc4ccccc43)nnc12`, -3.54%. As to `Cc1cccc(CS(=O)(=O)c2ncc(Cl)c(C(=O)Nc3ccc(F)cc3)n2)c1`, the inhibition was 95.8% (active). Regarding `COc1ccccc1C(=O)Nc1ccnn1C1CCN(C(=O)C(C)(C)C)CC1`, the inhibition is -5.61%.

On to `CN(CC(=O)NCc1ccncc1)S(=O)(=O)c1ccc(Br)cc1`, for which the inhibition is 7.05%. In the case of `CN(C)C(=O)c1ccc2c(c1)C1C3CCC(C3)C1C(c1ccccc1)N2` (configuration not stated) it was -19.2%; in that of `CC(C)OC(=O)c1ccc(NCc2cc(O)ccc2O)cc1Cl`, 95.7% (active); in that of `CCCN(CC(=O)Nc1ccccc1OC)C(=O)CCC(=O)c1ccc(F)cc1`, 8.98%. In the case of `Cc1cccc(CN2CCC(CNC(=O)Nc3ccc(F)c(Cl)c3)CC2)c1` it was 31.4%; in that of `CCOC(=O)C1=CCC(c2ccc(F)cc2)N(S(=O)(=O)c2ccc(C)cc2)C1` (configuration not stated), 10.7%; in that of `COc1ccc(C(=O)OCc2cc(=O)n3ccsc3n2)cc1F`, -7.31%. For `O=C(CN1C(=O)NC2(CCOc3ccccc32)C1=O)Nc1cccc([N+](=O)[O-])c1` (configuration not stated) the value was 89.4% (active).

Regarding `NS(=O)(=O)c1ccc(NC(=O)COC(=O)c2ccco2)cc1`, the inhibition was 2.57%. For `CCOC(=O)C1=CC[C@@H](c2ccncc2)N(S(=O)(=O)c2ccc(C)cc2)C1` the value was 4.63%. In the case of `O=C(CSc1nc(O)c(Cc2ccccc2)c(=O)[nH]1)Nc1nc2c(s1)CCCC2` it was 8.82%; in that of `COc1ccc(CC(N)c2csc(NC(=O)Cc3ccccc3)n2)cc1` (configuration not stated), -16.8%. For `COc1cccc(/C=N/Nc2ncc(C(F)(F)F)cc2Cl)c1O` the value was 89.9% (active).

On to `FC(F)(F)c1cccc(-c2nc(COc3ccc(Cl)cc3Cl)no2)c1`, for which the inhibition was 6.45%. In the case of `Cc1occc(=O)c1OCc1ccc(F)cc1` it was -22.9%; in that of `COc1cccc2sc(N(CCCN(C)C)C(=O)CCS(=O)(=O)c3ccccc3)nc12`, 97.2% (active); in that of `CC(=O)CSc1nnc(CSc2ncccn2)n1C1CCCCC1`, -0.19%. In the case of `Cc1[nH]c2ccccc2c1-c1ccc(Cl)nn1` it was -0.142%. In the case of `CCOc1ccc(N(C)S(=O)(=O)c2cnc[nH]2)cc1` it was 14%; in that of `Oc1ccc2ccccc2c1N=Nc1nccs1`, 93.2% (active).

Consider `CCOc1ccc(-n2c(SCC(=O)Nc3cc(C(=O)O)ccc3Cl)nc3ccccc3c2=O)cc1`, for which the inhibition is -1.51%. Regarding `CCCn1c(=S)[nH]c2ccc(C(F)(F)F)cc21`, the inhibition is -4.29%.

Turning to `COc1ccc2cc(C3=CC(=O)C[C@H](c4ccc5c(c4)OCO5)C3)ccc2c1`, the inhibition is -45.2%. In the case of `CC[C@H]1CN2CCc3cc(OC)c(OC)cc3[C@@H]2C[C@@H]1C[C@H]1NCCc2cc(OC)c(OC)cc21` it was 94.7% (active). In the case of `COC(=O)C1C(=O)c2c([nH]c(C(=O)OCCSC)c2C)CC1C` (configuration not stated) it was -58.5%.

Regarding `O=S1(=O)CC(N2CCN(c3ccccn3)CC2)CN1Cc1ccc(F)cc1` (configuration not stated), the inhibition is 11.2%. For `CN(C)C=NC(=O)c1cccn1-c1ncc(C(F)(F)F)cc1Cl` the value was -4.23%; for `N#Cc1c(-c2ccccc2)nc(SCc2cccc(C(F)(F)F)c2)[nH]c1=O`, -18.7%. Turning to `COCCN(CCOC)c1nc(N)c2c(N)nc3c(c2c1C#N)CC(=O)N3Cc1ccc(Cl)cc1`, the inhibition was -5.44%. For `C/C(=N/NC(=O)c1ccn(C)n1)c1ccncc1` the value was -3.15%; for `Cc1cccc(C(=O)Nc2nnc(S(=O)(=O)N3CCCCCC3)s2)c1`, -6.34%; for `COc1ccc(-c2c(C#Cc3ccsc3)c3cc(-c4ccc(CN5CCOCC5)cc4)ccc3n2C)cc1`, 10.2%. Consider `COc1cccc(CN(C)CC(=O)Nc2sc3c(c2C#N)CCC3)c1`, for which the inhibition is -22.6%. As for `O=C(O)C1C2C=CC(O2)C1C(=O)Nc1ccccn1` (configuration not stated), the inhibition is 1.15%.

`O=C(CCS(=O)(=O)c1ccc2c(c1)NC(=O)CS2)NCc1ccccc1Cl`: the inhibition is -18.1%. In the case of `Nc1ncnc2c1ncn2[C@@H]1O[C@H](C(=O)NCC(F)(F)F)[C@@H](O)[C@H]1O` it was 2.47%; in that of `Cc1ccc(COc2ccc(C(=O)NN)cc2)cc1`, -0.097%; in that of `Cc1cc(=O)oc2c3c(cc(OCC(=O)NCC(O)c4ccccc4)c12)OC(C)(C)CC3` (configuration not stated), 0.998%. In the case of `Cc1ccc(C)c(N2CCN(C(=O)CCCn3c(=O)c4cccn4c4cccnc43)CC2)c1` it was 8.64%; in that of `Cn1c(SCC(=O)N2CCCc3ccccc32)nc2ccccc2c1=O`, 86.2% (active); in that of `CC1(C)C2CCC1(C)C(OC(=O)c1ccc(O)cc1)C2` (configuration not stated), 21.8%. Turning to `Cc1cc(=O)oc2cc(OC(C)C(=O)Nc3ccc(N4CCOCC4)cc3)ccc12` (configuration not stated), the inhibition is 10%. For `COc1cc(C(C)=O)ccc1OC(C)C(=O)Nc1ccc(S(=O)(=O)N2CCCC2)cc1` (configuration not stated) the value was -9.75%. For `O=[N+]([O-])c1c(NCCO)cc(Sc2nc3ccccc3s2)c2nonc12` the value was 93.7% (active). In the case of `CN(C)C(=O)CCc1ccc2c3c([nH]c2c1)[C@]1(C)[C@@H](C(=O)N2CCOCC2)C[C@H](CC(=O)NCCc2ccccn2)C(=O)N1CC3` it was -11.8%; in that of `Clc1ccc(Cl)c(Oc2ccc(Oc3nc(Cl)ccc3Cl)cc2)n1`, -2.29%; in that of `Fc1cccc(Cc2c(-c3ccc(Cl)cc3)nc3ccc(Cl)cn23)c1`, -13.4%. As for `CCNc1nc(NCC)nc(N(C)n2cnnc2)n1`, the inhibition is 4.63%.
